Results on 40 compounds are retold here after PubChem BioAssay (NCI).

The structures appear in SMILES notation. Where “and” joins values, the source holds several entries; their conditions need not be identical. Equal values may be shown once. This is part of a sample that, as a whole, favours compounds with a hit. Of some 83,000 tested, about 20% had one in any assay.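 Single-concentration screen, 48 h exposure, 96-well plates. Endpoint: percent growth. Below 10 = active.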 Calls of active or inactive are those of the source.

The assay relates to HL-60(TB) leukemia. The experiment in a line: NCI-60 one-dose screen, 48 h (100 = growth as untreated, 0 = no growth, -100 = all killed). Particulars: 10 µM unless noted.
`O=S(=O)(Nc1ccc(Cl)c(C(F)(F)F)c1)c1ccc(-c2cnc(C3CC3)o2)cc1`: the growth is -38.6% (active).

With `Cn1cc(-c2csc(-c3ccc(Cl)cc3)n2)c2cccnc21`, the growth was 7.96% [100 µM] (active).

Take `Cc1ccc(Nc2c(C(N)=O)cnc3ccc(-c4csc(N)n4)cc23)cc1`: the growth was 109% (inactive).

As for `CCOC(=O)C1=C(C)N=C2Sc3cc(OC(F)(F)F)ccc3N2[C@H]1c1ccccn1`, the growth was 46.9% (inactive).

In the case of `CCN1CCN(C(=O)[C@]23CCC(C)(C)C[C@@H]2C2=CC[C@@H]4[C@@]5(C)CCC(=O)C(C)(C)[C@@H]5CC[C@@]4(C)[C@]2(C)CC3)CC1`, the growth is -35.8% (active).

As to `CC(O)c1cnc(/C=C2\SC(=S)N(Cc3ccccc3)C2=O)s1` (stereo not given), the growth is 20.4% (inactive).

Take `CC12CCC(C(=O)CC1=O)C2(C)C` (stereo not given): the growth is 71.5% (inactive) and 93.6% (inactive).

With `Nc1nc2c(c3cnccc13)C(c1cccc(Br)c1)Cc1cnccc1-2` (stereo not given), the growth was 3.01% (active).

`CC1(C)Cc2c(sc3ncn4nc(-c5ccc(O)cc5)nc4c23)CO1`: the growth was 62.1% (inactive).

Consider `Cc1nc2n(c(=O)c1CCN1CCC(c3noc4cc(F)ccc34)CC1)CCC[C@@H]2O`, for which the growth is 89.7% (inactive).

`C=C(c1ccc(C(=O)O)cc1)c1cc2c(cc1C)C(C)(C)CCC2(C)C`: the growth is 59.3% (inactive) and 74.6% (inactive).

In the case of `Oc1ccccc1/C=N\NC(=S)N/N=C/c1ccccc1O`, the growth is -7.82% (active) and 18.6% (inactive).

In the case of `O=C1c2ccccc2CN1c1ccccc1`, the growth is 75.1% (inactive).

In the case of `CC(=O)c1cccc(OC(=O)c2ccccc2)c1`, the growth was 79.9% (inactive).

In the case of `O=c1c(Br)ccc(Br)cc1Br`, the growth was -58.8% (active).

Regarding `COc1ccc(-c2cn(-c3cccc(C(=O)/C=C/c4cc(OC)c(OC)c(OC)c4)c3)c(=O)[nH]2)cc1OC`, the growth is 66.6% (inactive).

Regarding `CCCCCCCCCC(=O)Oc1ccc(/C(=C(/C)c2ccccc2)c2ccc(OCCN3CCCC3)cc2)cc1`, the growth was -30.4% (active).

`O=C(CCN1CCCC1)Nc1ccc2c(NCc3ccc(F)cc3)c3ccccc3nc2c1`: the growth was -47.3% (active).

On to `O=C(Nc1ccccc1S)c1ccccc1`, for which the growth was 105% (inactive).

In the case of `COc1cc(-c2nc(SC(C)C)nc(Nc3cccc(C)c3)c2C#N)cc(OC)c1OC`, the growth was 98.3% (inactive).

Consider `OCCNc1nc(NCCO)nc(Nc2ccc(C3=NN(c4ccc(Cl)cc4)C(c4ccc(Cl)cc4)C3)cc2)n1` (stereo not given), for which the growth was 46.2% (inactive).

Turning to `O=[N+]([O-])c1cc(S(=O)(=O)c2ccc(F)c([N+](=O)[O-])c2)ccc1F`, the growth was 59.9% (inactive).

With `CN1C(=O)NC(c2ccc(Cl)cc2)(c2ccc(Cl)cc2)C1=O`, the growth was 78.2% (inactive).

Regarding `CCCCCCCCn1ccc2cc(NC(=O)Cn3cc(CN4CCCC4)nn3)ccc21`, the growth was 13.8% (inactive).

In the case of `CC(=O)NC1C(O[C@H]2C[C@H]3[C@@H]4CC=C5C[C@@H](O)CC[C@]5(C)[C@H]4CC[C@]3(C)[C@H]2[C@H](C)C(=O)CCC(C)C)OCC(O)C1O` (stereo not given in full), the growth is 10.1% (inactive).

As to `CCC(C)C1(C2CCCC2)NC(=O)NC1=O` (stereo not given), the growth is 63.4% (inactive) and 98.2% (inactive).

For `COc1ccc(C(=O)c2cc(OC)c3c(c2)OCO3)cc1O`, the growth is 13.4% (inactive).

In the case of `COC(=O)c1ccc2c(c1)nc(-c1cc3ccccc3[nH]c1=O)n2-c1cc(C(C)(C)C)[nH]n1`, the growth was -16.9% (active).

For `Clc1ccc(C2c3ccccc3-c3nccn32)c(Cl)c1` (stereo not given), the growth was 48.6% (inactive).

On to `COc1cc(C2c3cc(OC(C)=O)c(OC)cc3CC3C(=O)OCC32)ccc1OC(C)=O` (stereo not given), for which the growth is 71.7% (inactive).

As to `COC(=S)SCN(CSC(=S)OC)c1ccc(Cl)cc1`, the growth was 90.4% (inactive).

As for `COc1ccccc1NC(=O)N=Nc1c(O)[nH]c2ccccc12`, the growth is 93.8% (inactive).

Turning to `O=C(/C=C/c1cccc(Cl)c1)c1ccccc1`, the growth is 95.3% (inactive) and 82.5% (inactive).

With `O=C1NCc2ccc3c(-c4cccc(Cl)c4)c[nH]c3c21`, the growth is -4.05% (active).

As for `COCCNCC(O)Cn1c2ccc(Cl)cc2c2cc(Cl)ccc21` (stereo not given), the growth was -42.6% (active).

On to `C/C=C(\C)C(C(=O)NC1CCCCC1)N(C(=O)C1CCc2cc(F)ccc2O1)c1ccc(Cl)cc1` (stereo not given), for which the growth is 97.8% (inactive).

On to `CCC1S/C(=N\N=C(/C)c2ccco2)N(c2ccccc2)C1=O` (stereo not given), for which the growth is 106% (inactive).

With `O=C(NNc1nccc(Nc2ccc(S(=O)(=O)Nc3ccncc3)cc2)n1)c1ccccc1`, the growth was 119% (inactive).

On to `CC(C)N(CCOc1cccc(-c2nc3sccn3c2-c2ccnc(S(C)(=O)=O)n2)c1)C(C)C`, for which the growth was 80.8% (inactive).

For `Nc1nccc2c1ccn2-c1ccc(NC(=O)Nc2cccc(C(F)(F)F)c2)cc1`, the growth was 117% (inactive).
